In all, about 96,000 compounds went through this assay and about 1,200 (1.2%) were called active. The entries come from a sample that favours actives as a whole. Values without a mark were called inactive. Cut-off read from the data, not from the text of the source: active = activation fold above about 2; inactive = the rest.
biological target: Alkaline phosphatase, placental type (Homo sapiens) (UniProt P05187); test: PLAP enzyme activators, biochemical, luminescence, HTS (AID 696); conditions: purified PLAP enzyme, luminescent substrate read-out; at 20 µM; active compounds read high
Sequence (P05187 whole entry, looked up): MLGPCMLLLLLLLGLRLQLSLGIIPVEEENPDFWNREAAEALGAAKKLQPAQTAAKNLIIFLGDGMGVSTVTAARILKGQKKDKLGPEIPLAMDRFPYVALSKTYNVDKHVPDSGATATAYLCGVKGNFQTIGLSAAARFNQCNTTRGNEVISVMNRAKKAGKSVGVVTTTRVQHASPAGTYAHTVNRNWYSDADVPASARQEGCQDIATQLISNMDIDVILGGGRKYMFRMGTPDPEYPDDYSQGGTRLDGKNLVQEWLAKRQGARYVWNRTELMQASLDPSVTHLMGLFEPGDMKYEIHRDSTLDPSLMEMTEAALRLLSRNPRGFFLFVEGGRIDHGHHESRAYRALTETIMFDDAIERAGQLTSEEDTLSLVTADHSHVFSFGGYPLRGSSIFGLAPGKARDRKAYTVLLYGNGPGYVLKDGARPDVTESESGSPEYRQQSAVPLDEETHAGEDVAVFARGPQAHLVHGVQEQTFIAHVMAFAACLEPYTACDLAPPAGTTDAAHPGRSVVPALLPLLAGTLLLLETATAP

SMILES	activation fold
CN(C)S(=O)(=O)c1ccc(NC(=O)COC(=O)c2n[nH]c3ccccc23)cc1	1
O=C(Nc1cc(C(F)(F)F)ccc1Cl)c1cc2nc3c(c(C(F)(F)F)n2n1)CCCC3	1.6
CCOC(=O)c1nnn(-c2nonc2-n2cccc2)c1CN1CCC(C(=O)OCC)CC1	1.2
COc1ccc(C2N=C(N)N=C(N)N2c2ccccc2)cc1OC (configuration not stated)	2.5 (active)
Cc1nc2nc(C)c(CCC(=O)N3CCN(c4ccccc4)CC3)c(C)n2n1	0.8
O=C(Nc1ccc2c(c1)OCCO2)c1ccc(Cl)c(S(=O)(=O)N2CCCCC2)c1	1.7
COc1ccccc1NC1=NC(c2ccc(Cl)cc2)N=C(N)N1 (configuration not stated)	2.2 (active)
Cc1c(C(=O)CN2CCOCC2)[nH]c2ccccc12	0.9
NC(=O)c1ccsc1NC(=O)c1ccco1	1
CCC(O)CNc1nc(-n2nc(C)cc2C)nc2sc3c(c12)CC(C)(C)OC3 (configuration not stated)	1
CCOc1ccccc1Oc1cn[nH]c1-c1ccc(OC)cc1O	2.8 (active)
CCC1Oc2ccc(Cl)cc2N(CC(=O)O)C1=O (configuration not stated)	1
O=C(O)c1cnn2c(C(F)(F)F)cc(-c3ccccc3)nc12	0.9
COc1ccc2nc(N3CCCC(O)C3)c(C#N)cc2c1 (configuration not stated)	1.8
CSc1nc(-c2ccco2)nn1C(=O)CCc1ccccc1	1.1
CCCc1nnc(NC(=O)c2cccs2)s1	0.9
c1ccc2c(C[n+]3csc4ccccc43)cccc2c1	1.1
N#Cc1cc([N+](=O)[O-])ccc1Oc1cccc(/C=N/NC(=O)c2ccc(Cl)cc2)c1	1.1
COc1ccc(C(C)=O)cc1CN1C(=O)NC2(CCCCC2C)C1=O (configuration not stated)	1
COc1cc(NS(=O)(=O)c2ccc(N=Cc3c(C)[nH]n(-c4ccccc4)c3=O)cc2)nc(OC)n1	1.5
O=C(CN1C(=O)C2C3C=CC(C3)C2C1=O)NCCc1ccccc1Cl (configuration not stated)	0.9
O=C(c1cccs1)N1CCN(Cc2ccc3c(c2)OCO3)CC1	1.2
O=C(CSc1ncn[nH]1)Nc1ccnc2ccccc12	1.9
O=C(COC(=O)c1ccc(Oc2ccccc2)cc1)Nc1nnc(-c2ccccc2)o1	2 (active)
O=C(COc1ccccc1)Nc1nonc1NC(=O)COc1ccccc1	0.9
COc1ccc(C(=O)NCCc2ccc(S(N)(=O)=O)cc2)cc1OC	1
COc1ccc(C2=NOC3(CC(=O)N(c4ccc(C)cc4)C3=O)C2)cc1 (configuration not stated)	1.2
